What was measured:
Assay in all cases: growth inhibition (% activity, log2 RLU normalised to DMSO / staurosporine); higher = more growth inhibition
Conditions in all cases: 33 µM
DIPGX29 = tested on: DIPGX29 (H3.3 K27M diffuse intrinsic pontine glioma line)
In short: (§1)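 pHGG cell lines and H9-derived neural stem cells were grown on Geltrex-coated 384-well plates. Approved drugs were added by pin tool at a single final concentration of about 33 μM, in triplicate, for 7 days at 37 °C, 5% CO2. CellTiter-Glo luminescence was log2-transformed and normalised per plate to % activity between solvent and positive control wells. The growth-inhibition value is the median over replicates.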

DIPGX37 = tested on: DIPGX37 (H3.3 K27M diffuse intrinsic pontine glioma line)
In short: as §1

DIPGX7 = tested on: DIPGX7 (H3.3 K27M diffuse intrinsic pontine glioma line)
In short: as §1

DIPGX9 = tested on: DIPGX9 (diffuse intrinsic pontine glioma line)
In short: as §1

HGGX39 = tested on: HGGX39 (paediatric high-grade glioma line)
In short: as §1

HGGX6 = tested on: HGGX6 (H3.3 G34R paediatric high-grade glioma line)
In short: as §1

HNSC = tested on: HNSC
In short: as §1

SUDIPGIV = tested on: SUDIPGIV (diffuse intrinsic pontine glioma line)
In short: as §1

SUDIPGVI = tested on: SUDIPGVI (diffuse intrinsic pontine glioma line)
In short: as §1

SUDIPGXIII = tested on: SUDIPGXIII (diffuse intrinsic pontine glioma line)
In short: as §1

Row | SMILES | growth inhibition (DIPGX29) [%] | growth inhibition (DIPGX37) [%] | growth inhibition (DIPGX7) [%] | growth inhibition (DIPGX9) [%] | growth inhibition (HGGX39) [%] | growth inhibition (HGGX6) [%] | growth inhibition (HNSC) [%] | growth inhibition (SUDIPGIV) [%] | growth inhibition (SUDIPGVI) [%] | growth inhibition (SUDIPGXIII) [%]
1 | O=C(Nc1ccccc1)OCC(CN1CCCCC1)OC(=O)Nc1ccccc1 (stereo not given) | -1.04 | -3.49 | -0.617 | -1.45 | -2.3 | -1.35 | 9.66 | -3.64 | -7.72 | 1.16
2 | C=C1c2c(Cl)ccc(O)c2C(=O)C2=C(O)[C@]3(O)C(=O)C(C(N)=O)=C(O)[C@@H](N(C)C)[C@@H]3[C@@H](O)[C@H]12.O=C(O)c1cc(S(=O)(=O)O)ccc1O | 3.13 | 1.57 | 2.88 | 2.29 | 8.03 | 6.26 | 8.17 | 7.96 | 4.89 | 3.19
3 | CC(=O)NS(=O)(=O)c1ccc(N)cc1 | 0.584 | 1.84 | 0.329 | 0.364 | 1.9 | 2.46 | -1.34 | -0.27 | 0.507 | 0.27
4 | Cc1ncc(CO)c(CO)c1O | 0.532 | 1.29 | 0.82 | 0.826 | -0.552 | 2.21 | 1.1 | 0.59 | 0.153 | -0.917
5 | Cc1cc(N)c2ccccc2[n+]1CCCCCCCCCC[n+]1c(C)cc(N)c2ccccc21 | 39.6 | 46.2 | 35.4 | 41.1 | 55.5 | 36.2 | 57.8 | 50 | 50.9 | 52.5
6 | O=P(O)(O)C(Cl)(Cl)P(=O)(O)O | 0.766 | -0.716 | 0.292 | 1.96 | 2.08 | -0.402 | 0.239 | 0.894 | 2.08 | -0.0137
7 | O=C(O)c1cccnc1 | 0.555 | 1.13 | 0.846 | 1.6 | 0.355 | 1.52 | -0.701 | -0.463 | 1.65 | -1.24
8 | OC[C@H]1O[C@H](O[C@]2(CCl)O[C@H](CCl)[C@@H](O)[C@@H]2O)[C@H](O)[C@@H](O)[C@H]1Cl | -2.41 | -0.64 | -2.77 | -3.01 | -2.1 | -2.77 | -5.57 | -0.426 | -3.09 | 0.882
9 | CCc1cccc2c3c([nH]c12)C(CC)(CC(=O)O)OCC3 (stereo not given) | 1.41 | 0.479 | 3.29 | 0.48 | 2.3 | 0.44 | 2.88 | -3.78 | 1.87 | 1.77
10 | CN1C(C(=O)Nc2ccccn2)=C(O)c2sccc2S1(=O)=O | -1.4 | 1.63 | -0.195 | 1.24 | 0.358 | 0.485 | -0.824 | -4.89 | 0.891 | -0.625
11 | Nc1ccn(C2CSC(CO)O2)c(=O)n1 (stereo not given) | 0.0189 | 0.319 | -0.231 | 0.518 | 0.787 | -0.895 | 1.26 | -0.385 | 1.46 | 0.705
12 | N[C@@H](Cc1ccc(O)c(O)c1)C(=O)O | -0.663 | 0.423 | -0.313 | 0.542 | 2.68 | 1.4 | 0.395 | -0.394 | -1.98 | -0.139
13 | NC[C@@H]1O[C@H](O[C@H]2[C@@H](O)[C@H](O[C@@H]3[C@@H](O)[C@H](N)C[C@H](N)[C@H]3O[C@H]3O[C@H](CO)[C@@H](O)[C@H](O)[C@H]3N)O[C@@H]2CO)[C@H](N)[C@@H](O)[C@@H]1O | 0.301 | 2.89 | 0.972 | 0.973 | 1.1 | 1.84 | -2.1 | -0.26 | 0.401 | 0.0349
14 | C[N+](C)(CCOc1ccccc1)Cc1ccccc1.O=C([O-])c1cc2ccccc2cc1O | -1.73 | 0.336 | -2.4 | -0.621 | -1.29 | -2.23 | -1.38 | 2.44 | 1.1 | -1.56
15 | CN1CCN2c3ncccc3Cc3ccccc3C2C1 (stereo not given) | -2.74 | -1.56 | -0.7 | -1.19 | 1.93 | -2.31 | 2.94 | -0.123 | -5.43 | -0.736
16 | CC(=O)O[C@@]12CO[C@@H]1C[C@H](O)[C@@]1(C)C(=O)[C@H](O)C3=C(C)[C@@H](OC(=O)[C@H](O)[C@@H](NC(=O)OC(C)(C)C)c4ccccc4)C[C@@](O)([C@@H](OC(=O)c4ccccc4)[C@H]21)C3(C)C | 8.91 | 8.27 | 8.76 | 19.3 | 24.5 | 15.8 | 55.1 | 21.6 | 8.93 | 6.64
17 | Clc1ccc(C(Cn2ccnc2)OCc2ccc(Sc3ccccc3)cc2)c(Cl)c1 (stereo not given) | 2.76 | 0.833 | 2.5 | 4.7 | 11.8 | 8.32 | 14 | 11.4 | 2.82 | 5.1
18 | Clc1ccc(C(Cn2ccnc2)OCc2csc3c(Cl)cccc23)c(Cl)c1 (stereo not given) | 2.06 | 3.55 | 1.45 | 1.99 | 8.8 | 6.02 | 10.7 | 13.8 | 1.94 | 5.27
19 | Cc1cn([C@H]2C[C@H](N=[N+]=[N-])[C@@H](CO)O2)c(=O)[nH]c1=O | 3.15 | 3.86 | 4.01 | 3.46 | 5.5 | 1.53 | 10.3 | 3.31 | 3.71 | -0.807
20 | C[C@@H](O)[C@H]1C(=O)N2C(C(=O)[O-])=C(SC3Cn4cnc[n+]4C3)[C@H](C)[C@H]12 (stereo not given in full) | -0.594 | -1.93 | -0.736 | 0.334 | 0.724 | 2.31 | -1.63 | -0.792 | 0.279 | 1.62
21 | c1ccc(CN(CC2=NCCN2)c2ccccc2)cc1 | 1.93 | 1.36 | 0.575 | 3.38 | 1.53 | 0.0328 | 0.623 | -2.17 | 3.06 | 0.969

Source: the supplement of paper PMC8253809
